# Experimental data reported in PubChem BioAssay AID463173 (ICCB-Longwood Screening Facility, Harvard Medical School, 2010).
# The whole screen tested about 52,000 compounds, of which about 1,700 (3.3%) were called active. The sample holds actives, similar compounds and a random draw of the others, so the mix is not that of the screen. Values without a mark were called inactive. No stated cut-off is given here; in the data, active means survival mostly below about 52% (no sharp cut-off); inactive means mostly above about 56%.
# System: Wild type
# Test: growth inhibition of S. aureus wild type versus tarO mutant, primary screen, teichoic acid synthesis inhibitors, RN4220, OD600 (AID 463173)
# Conditions: S. aureus RN4220 wild type/DeltatarO growth, OD600, 18 h, active compounds read low, screened at 18.75 µg/mL (by protocol)
row,Structure (SMILES),survival
1,Cc1ccc(C)c(N2CCN(S(=O)(=O)c3ccc4oc(=O)c5ncn(C)c5c4c3)CC2)c1,81%
2,Cc1ccc(Cl)cc1N(C)C(=O)c1cc2c(Cl)nc3ccccc3c2s1,70%
3,CCOc1ccc(CCNC(=O)Cn2ncc3c(=O)oc4ccc(C)cc4c32)cc1,80%
4,COCCCNC(=O)CCCCn1c(=O)c2ccccc2n(CC(=O)Nc2ccc(C)cc2C)c1=O,82%
5,Cc1ccc(NC(=O)Nc2cn(C)c(=O)c3ccccc23)c(Cl)c1,69%
6,Cc1ccc(Cn2c(=O)n(Cc3ccco3)c(=O)c3sc4ccccc4c32)cc1,94%
7,CC1Cc2ccccc2N1C(=O)c1cc2sccc2n1Cc1ccc(F)cc1 (configuration not stated),119%
8,COc1ccc(CNC(=O)CSc2ncc3c(n2)-c2ccc(Cl)cc2N(Cc2ccccc2)S3(=O)=O)cc1,22%
9,COc1cc(OC)c(NC(=O)c2c(C)oc3ncn(C)c(=O)c23)cc1Cl,88%
10,C=C(C)CSc1nc2sc3c(c2c(=O)n1-c1ccccc1)CCC(C)C3 (configuration not stated),67%
11,O=C1CC(c2nc3ccccc3n2CCCOc2ccccc2)CN1c1ccc(F)cc1 (configuration not stated),107%
12,COc1ccc(NC(=O)NCCc2c(C)nn(C)c2C)c(OC)c1,57%
13,CCOC(=O)c1c(C)[nH]c(C)c1S(=O)(=O)N1CCC(C(=O)NCc2ccccc2)CC1,55%
14,COc1ccccc1NC(=O)CCn1nc(-c2ccccc2OC)c2c(C)cc(C)nc21,111%
15,CC(C)(C)c1ccc(OCc2nc3ccccc3n2CCOc2ccccc2)cc1,7% (active)
16,COc1ccc2cc3cc(C(=O)Nc4cc(C)c(Cl)cc4OC)oc3nc2c1,88%
17,COc1ccc(OC)c(NC(=O)C2=C(C)C(=O)OC23CCCCCC3)c1,129%
18,CCc1ccc(C2C(C(=O)Nc3ccccc3)=C(C)Nc3c(C(=O)Nc4ccc(C)cc4)cnn32)cc1 (configuration not stated),-1% (active)
19,O=C(Nc1ccc(F)cc1)c1ccc(CN2CC(=O)N3CCCCC3C2=O)cc1 (configuration not stated),-6% (active)
20,O=C(O)CCc1ccc(-c2ccccc2)n1Cc1ccco1,103%
21,Cc1cc(C)c(-c2n[nH]c3c2C(c2ccccc2F)N(CCO)C3=O)c(O)c1 (configuration not stated),83%
22,CCn1c(CN2CCCCC2)nc2cc(NC(=O)COc3ccccc3C(C)(C)C)ccc21,122%
23,c1cc2c(cc1CNC1CCCC1)OCO2,104%

row,Structure (SMILES),survival
1,COc1ccccc1OCCn1c(NC(=O)c2ccc(Cl)cc2)nc2ccccc21,80%
2,COc1ccccc1NC(=O)C1=C(C)Nc2c(C(=O)Nc3cccc(C)c3)cnn2C1c1ccccc1C (configuration not stated),69%
3,O=C(NC1CCCC1)C(c1ccc(O)cc1)N(C(=O)Cn1nnc(-c2cccs2)n1)C1CCCC1 (configuration not stated),100%
4,CCN(CC)S(=O)(=O)c1ccc2c(c1)N(CC(=O)Nc1ccc(F)cc1F)C(=O)C1CCCN21 (configuration not stated),64%
5,Cc1cc(C)c2nc(N(Cc3cccnc3)C(=O)c3ccc(S(=O)(=O)N(C)C)cc3)sc2c1,57%
6,Cc1ccccc1-c1nc(CS(=O)CC(=O)NCCc2ccc(Cl)cc2)c(C)o1 (configuration not stated),128%
7,COc1ccc(Cn2ccc3nc(C)c(C(=O)NCc4cccc(OC)c4)cc3c2=O)cc1,75%
8,COC(=O)c1ccc(Cl)cc1NC(=O)N(Cc1ccc(OC)cc1)C1CCN(C(C)=O)CC1,-6% (active)
9,N#CC(C#N)=C(N)/C(C#N)=C\c1ccc(-c2ccccc2)o1,129%
10,O=C(NCCN1CCOCC1)N1CCNC1=O,110%
11,COc1ccc(OC)c(-c2cc(C(=O)NC(C)c3ccccc3)no2)c1 (configuration not stated),-12% (active)
12,CCOc1ccc(-c2nnc(Nc3ccc(S(N)(=O)=O)cc3)c3ccccc23)cc1,88%
13,CCCOc1ccc(C2C(=O)N(C3CCC(C)CC3)CC(=O)N2CCC2=CCCCC2)cc1OC (configuration not stated),87%
14,O=C(O)c1ccc(NCc2nc3ccccc3n2CCOc2ccccc2Cl)cc1,88%
15,COC(=O)c1c(NC(=O)CCCOc2ccc(C)cc2)sc2c1C(C(=O)OC)CC2 (configuration not stated),1% (active)
16,CC(=O)N1c2ccccc2CC1C(=O)N1CCN(c2ccccc2F)CC1 (configuration not stated),71%
17,Cc1ccc2c(=O)cc(C(=O)Nc3nc4ccc(Cl)cc4s3)oc2c1,65%
18,Cc1ccccc1CNC(=O)c1cc2cc(S(=O)(=O)N3CCCCC3)ccc2n1C,66%
19,CCC(=O)Nc1ccc(C(=O)CSc2nnc(-c3ccc(O)cc3)n2CC2CCCO2)cc1 (configuration not stated),103%
20,CC(C)Cn1c(N2CCN(C(=O)Nc3ccc(Cl)cc3)CC2)nc2ccccc21,99%
21,COc1ccccc1CCNC(=O)c1cc2c(=O)n3cccc(C)c3nc2n1C,85%
22,Oc1c(C(Nc2ccccn2)c2ccccc2F)ccc2cccnc12 (configuration not stated),135%
23,CCCCN(CC)Cc1ccc(CNS(=O)(=O)c2cc3c(cc2Cl)NC(=O)CO3)o1,-3% (active)

row,Structure (SMILES),survival
1,CCC(=O)C1=C(c2ccc(F)cc2)N(C(=O)CC)n2cnnc2S1,133%
2,Cc1cc(C)cc(NC(=O)Cn2c(-c3cncs3)nc3ccccc32)c1,63%
3,CCOC(=O)CC(N)c1ccc2c(c1)OCO2 (configuration not stated),111%
4,CC(C)CSc1nnc(-c2ccccc2)c(-c2ccccc2)n1,-4% (active)
5,COc1ccc(-c2cc(C(F)(F)F)nc(SCCC(=O)N3CCN(C)CC3)n2)cc1,108%
6,Cc1ccc(CNC(=O)c2c[nH]n3c(=O)c(Cc4ccc(Cl)cc4)c(C)nc23)cc1,-14% (active)
7,Cc1ccc(OCCCn2c(CCNC(=O)C3CCCCC3)nc3ccccc32)c(C)c1,95%
8,COc1ccc(CC(=O)NCC(c2ccc(N(C)C)cc2)N2CCOCC2)cc1 (configuration not stated),81%
9,CSc1ncc(C(=O)NCc2ccc(C)cc2)c(C)n1,73%
10,CCOC(=O)C1CCN(S(=O)(=O)c2ccc3c(c2)NC(=O)C(C)C(=O)N3)CC1 (configuration not stated),114%
11,COc1ccc(C2C(=O)N(C3CCC(C)CC3)CC(=O)N2C2CCCCC2)cc1OC (configuration not stated),64%
12,Cc1cccc(NC(=O)c2sc3nc4c(cc3c2N)CCCCCC4)c1C,121%
13,CCCN(C(=O)COc1cc(=O)n(CC)c2ccccc12)c1ccc(C(C)C)cc1,-7% (active)
14,COc1ccc(NC(=O)Cc2ccc(NC(=O)N3CCCCc4ccccc43)cc2)c(OC)c1,60%
15,CCS(=O)(=O)Nc1ccc(-c2cn3ccsc3n2)cc1,-1% (active)
16,CCn1c2c(c(=O)n3ncc(C(=O)Nc4cc(Cl)ccc4OC)c13)CN(Cc1ccc(OC)cc1)CC2,72%
17,COc1ccc(CNC(=O)c2ccc3nc(CCc4ccccc4)oc3c2)cc1,-2% (active)
18,COc1ccc(OC)c(-c2cc(C(=O)Nc3cccc(Cl)c3C)no2)c1,26%
19,O=C(CSc1nc2c([nH]c3ccccc32)c(=O)n1-c1cccc(Cl)c1)NCc1ccccc1,78%
20,c1ccc(C(c2ccccc2)N2CCN(Cc3nnnn3Cc3ccc4c(c3)OCO4)CC2)cc1,105%
21,Cc1ccc2oc(=O)c3cc(C(=O)Nc4ccc(F)cc4F)sc3c2c1,80%
22,Cc1c2cnn(-c3ccccc3)c(=O)c2c(C)n1C(C)C(=O)Nc1ccccc1C(F)(F)F (configuration not stated),81%
23,CCOC(=O)c1c(Nc2ccc(F)cc2)nnc(-c2ccccc2)c1-c1ccccc1,1% (active)

row,Structure (SMILES),survival
1,CC1CCCN(c2c(S(=O)(=O)c3ccccc3)cnc3ccc(Cl)cc23)C1 (configuration not stated),121%
2,O=C(NCCCN1CCCCC1)c1cc(Sc2ccc(Cl)cc2)nc2ccccc12,-1% (active)
3,COc1ccccc1OCCn1c(COc2cc(C)ccc2C)nc2ccccc21,87%
4,COc1ccc(CNC(=O)CCc2c(C)c3cc4c(C)coc4c(C)c3oc2=O)cc1OC,82%
5,Cc1ccc(NC(=O)c2c(C)nc3sc(C(=O)Nc4ccc(F)cc4)c(N)c3c2-c2ccccc2Cl)c(C)c1,65%
6,COc1ccc(CNCCNC(=O)c2cccs2)c(OC)c1OC,108%
7,COc1cccc2cc(-c3nc4ccc(C)cc4[nH]3)c(=O)oc12,73%
8,CCOc1ccc(NC(=O)Cn2cc(C(=O)c3ccc(C)c(C)c3)c(=O)c3cc(F)ccc32)cc1,89%
9,COc1ccc(Cn2ccnc2SCC(=O)NCc2ccco2)cc1,70%
10,Cc1ccc(OCCCn2c(C3CC(=O)N(c4cccc(Cl)c4)C3)nc3ccccc32)c(C)c1 (configuration not stated),90%
11,Cn1c(=O)c2c(nc3n(-c4ccc(O)cc4)c(-c4ccc(Br)cc4)cn23)n(C)c1=O,142%
12,COc1ccc(N2CC(NC(=O)c3ccc(OC(C)C)cc3)CC2=O)cc1 (configuration not stated),-2% (active)
13,Cc1ccc(NC(=O)CSc2ncc3c(n2)-c2ccc(Cl)cc2N(C)S3(=O)=O)cc1F,69%
14,CNC(=O)C1CCC(Cn2c(=O)c3sccc3n(CC(=O)NCc3ccc(F)cc3)c2=O)CC1 (configuration not stated),45%
15,CCOC(=O)c1cnc2c(C(F)(F)F)cccc2c1Nc1cccc(C(=O)OC)c1,26%
16,Cc1ccc(-c2noc(CNC(=O)c3ccc(C(C)(C)C)cc3)n2)cc1,89%
17,CC(=O)c1ccc(NC(=O)CC2Nc3cccc4cccc(c34)NC2=O)cc1 (configuration not stated),96%
18,Cc1cn2c(=O)c(S(=O)(=O)NCCc3ccc(Cl)cc3)c(C)nc2s1,88%
19,O=C(Nc1ccc2c(c1)N(C1CCCC1)C(=O)c1ccccc1S2)c1ccccc1,75%
20,COc1ccc(CCNc2nc3c(-c4cccc(C(F)(F)F)c4)nnn3c3ccccc23)cc1OC,83%
21,CN1CCN(c2ncc3c(n2)CCN(Cc2cc(Br)cs2)C3)CC1,129%
22,Cc1nn(C(=O)c2cccc([N+](=O)[O-])c2C)c(C)c1S(=O)(=O)N1CCCCCC1,-4% (active)
23,CCOc1ccccc1N(C)C(=O)c1c2c(nc3ccccc13)C(=O)N(C1CCCCC1)C2,90%
